IL1B secr inh – qHTS for Inhibitors of Inflammasome Signaling: IL-1-beta AlphaLISA Primary Screen; AID 743279, 2014; activity change, % at 57.5 µM; THP-1 LPS/ATP IL-1B secretion, AlphaLISA, 16 h; active compounds read low; 360,000 tested, 4.7% active; in the data active means activity change below about -50%; inconclusive means mostly about -30% to -49%
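THP-1 cells pretreated 1 hr with compounds (up to 57.5 uM final), then stimulated with LPS (250 ng/mL final) plus ATP (1.25 mM final); secreted IL-1B measured by AlphaLISA after 16 hr, decreased signal indicating inhibition.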
TDP1 cell CPT – qHTS for Inhibitors of human tyrosyl-DNA phosphodiesterase 1 (TDP1): qHTS in cells in presence of CPT; chicken DT40 Tdp1-/-;hTDP1 cells + 20 nM CPT, ATP luminescence, 48 h; Potency, µM (highest dose often 46.2 µM), actives largely listed as inhibitors; 420,000 tested, 12% active; further: nearly all actives have a fitted effect of over 55% in size
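Chicken DT40 Tdp1-/- cells stably complemented with human TDP1 were seeded at 400 cells/well in medium containing 20 nM camptothecin, exposed to pin-transferred compounds, and grown at 37 °C for at least 48 hr. Viability was read as ATP luminescence.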
HT1080 IDH1KD tx – qHTS for induction of synthetic lethality in tumor cells producing 2HG: qHTS for the HT-1080-IDH1KD cell line; HT-1080 IDH1 knockdown viability, ATP luminescence, 48 h; Potency, µM (titrated, usually from 46.1 µM), usual class: cytotoxic; 360,000 tested, 2% active
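Knockdown cells (IDH1KD HT-1080) received compounds 2 h after plating at 750 cells/well and were kept 48 h at 37 °C in 5% FBS RPMI. A CellTiter-Glo luminescence read gave % activity for curve fitting.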
HT1080NT lethal – qHTS for induction of synthetic lethality in tumor cells producing 2HG: qHTS for the HT-1080-NT fibrosarcoma cell line | HT-1080-NT fibrosarcoma viability, CellTiter-Glo ATP luminescence, 48 h | 360,000 tested, 1.6% active | Potency, µM (series often up to 46.1 µM), actives largely listed as cytotoxic | AID 686970, 2013;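 further: NT is the 2HG producing partner of a matched IDH1 knockdown line; nearly all actives have a fitted effect of over 55% in size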
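Read-out is CellTiter-Glo luminescence after 10 minutes at room temperature, following 48 hours' compound treatment of HT-1080-NT cells (750 cells/well, RPMI, 5% FBS, 37 degrees C).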
ALOX12 inh – Primary qHTS assay for inhibitors of human arachidonate 12S-lipoxygenase (ALOX12): Round 2 | Polyunsaturated fatty acid lipoxygenase ALOX12 (Homo sapiens), P18054 | purified 12hLO, xylenol orange hydroperoxide absorbance | Potency, µM (series often up to 108 µM), hits mostly inhibitors | 580,000 tested, 1.1% active | AID 1671190, 2021
Target sequence (P18054 whole entry, looked up): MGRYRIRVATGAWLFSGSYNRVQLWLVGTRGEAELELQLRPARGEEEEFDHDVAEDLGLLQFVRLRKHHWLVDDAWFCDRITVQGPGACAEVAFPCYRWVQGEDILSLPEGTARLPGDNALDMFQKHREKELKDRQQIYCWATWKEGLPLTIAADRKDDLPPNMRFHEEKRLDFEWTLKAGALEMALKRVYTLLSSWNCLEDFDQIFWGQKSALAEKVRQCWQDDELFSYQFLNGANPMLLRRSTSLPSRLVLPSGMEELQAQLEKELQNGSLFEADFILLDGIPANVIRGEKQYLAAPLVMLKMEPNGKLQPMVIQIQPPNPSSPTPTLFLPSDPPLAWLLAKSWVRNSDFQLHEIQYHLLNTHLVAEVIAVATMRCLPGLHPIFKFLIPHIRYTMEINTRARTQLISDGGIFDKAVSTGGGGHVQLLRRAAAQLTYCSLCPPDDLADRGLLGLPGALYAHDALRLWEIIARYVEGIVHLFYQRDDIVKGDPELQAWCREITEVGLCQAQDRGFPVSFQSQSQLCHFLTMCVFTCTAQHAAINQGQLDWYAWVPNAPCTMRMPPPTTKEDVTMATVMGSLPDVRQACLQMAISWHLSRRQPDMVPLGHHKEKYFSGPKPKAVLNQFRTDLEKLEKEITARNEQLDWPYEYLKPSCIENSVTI
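Purified human 12hLO (150 nM final) in 25 mM Hepes, 0.01% Triton X-100, pH 7.0 was preincubated 15 min at room temperature with compound. Then 40 uM arachidonic acid was added, 30 min. Hydroperoxide was read by Fe-XO absorbance ratio 573/405 nm.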
TDP1 cell noCPT – qHTS for Inhibitors of human tyrosyl-DNA phosphodiesterase 1 (TDP1): qHTS in cells in absence of CPT. DT40 Tdp1-/- hTDP1 cells, no CPT, ATP luminescence, 48 h. 420,000 tested, 15% active. AID 686978, 2013. Potency, µM (series often up to 46.2 µM), hits mostly inhibitors; further: nearly all actives have a fitted effect of over 55% in size
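Seeded 400 DT40-hTDP1 cells/well (vehicle DMSO, no 20 nM CPT); pinned compounds; ≥48 hr at 37 °C; CellTiter-Glo luminescence as viability measure.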
A number is an active result; [ ] = remark or other dose. Only a selection was taken, and hits are over-represented in it overall. Unless noted, the call rests on the fitted dose curve; in most records, active means well fitted curve in the direction sought with a large enough effect; inconclusive means small, poorly fitted or top-dose-only effect, or another doubt; inactive means no such curve, though single readings can be large; an effect the other way counts as inactive or inconclusive.

Cc1ccc(C(=O)N2CCC3(CC2)NC(=O)N(c2ccccc2Cl)N3)cc1C was read as ALOX12 inh 1.26µM.
Screening CCCCn1c(C(C)NC(=O)CCC)nc2ccccc21 (stereo unspecified) returned IL1B secr inh inactive, TDP1 cell CPT inconclusive, HT1080 IDH1KD tx inactive, HT1080NT lethal inactive, ALOX12 inh inactive and TDP1 cell noCPT 18.4µM.
Screening O=C(Nc1ccccc1)c1ccc(CN2CCc3ccccc3C2)cc1 returned IL1B secr inh inactive, TDP1 cell CPT inactive, HT1080 IDH1KD tx inactive, HT1080NT lethal inactive, ALOX12 inh inactive and TDP1 cell noCPT inactive.
For O=C(CCN1CCC(c2ccccc2)C1)c1cccs1 (stereo unspecified) the results were IL1B secr inh inactive, TDP1 cell CPT 1.84µM, HT1080 IDH1KD tx 3.98µM, HT1080NT lethal inconclusive, ALOX12 inh inconclusive and TDP1 cell noCPT 2.59µM.
`COc1cccc(OC)c1OCCCCc1c(C)n[nH]c1C` gave IL1B secr inh inactive, TDP1 cell CPT 26µM, HT1080 IDH1KD tx inactive, HT1080NT lethal inactive, ALOX12 inh inactive and TDP1 cell noCPT inconclusive.
For COC(=O)CNC(c1ccccc1)c1cc(Br)ccc1NC(=O)CNC(=O)OCc1ccccc1 (stereo unspecified) the results were IL1B secr inh inconclusive, TDP1 cell CPT inactive, HT1080 IDH1KD tx 21µM, HT1080NT lethal inconclusive and TDP1 cell noCPT inconclusive.
Cc1[nH][nH]c(=O)c1C(c1ccc(-c2ccc(F)cc2)o1)c1c(C)[nH][nH]c1=O was read as IL1B secr inh inconclusive, TDP1 cell CPT inconclusive, HT1080 IDH1KD tx inactive, HT1080NT lethal inconclusive, ALOX12 inh inconclusive and TDP1 cell noCPT inconclusive.
`COC(=O)C(C)Sc1nc(C)nc2c1c(=O)n(C)c(=O)n2CC(C)C` (stereo unspecified) gave ALOX12 inh inactive.
`CCc1cccc(CC)c1-n1c(SCC(=O)N2CCCc3ccccc32)nc(O)cc1=O` gave IL1B secr inh inactive, TDP1 cell CPT inactive, HT1080 IDH1KD tx inactive, HT1080NT lethal inactive, ALOX12 inh inactive and TDP1 cell noCPT inconclusive.
O=C(Nc1ccc2c(c1)CCC2)C1CCN(c2c3c(nc4ncnn24)CCC3)CC1 was read as IL1B secr inh inactive, TDP1 cell CPT 23.1µM, HT1080 IDH1KD tx inconclusive, HT1080NT lethal inconclusive, ALOX12 inh inactive and TDP1 cell noCPT 20.6µM.
Screening CCC(=O)N1Cc2ccccc2CC2(CCCN(CC3CCOCC3)C2)C1 (stereo unspecified) returned ALOX12 inh inactive[6.33 µM].
`C[C@H]1CN([C@@H](C)CO)S(=O)(=O)c2ccc(Br)cc2O[C@H]1CN(C)Cc1ccccc1F` gave IL1B secr inh inconclusive, TDP1 cell CPT 16µM, HT1080 IDH1KD tx inactive, HT1080NT lethal inactive, ALOX12 inh inactive and TDP1 cell noCPT 23µM.
For O=C(COC(=O)COc1ccc2ccccc2c1)NC1CCCc2ccccc21 (stereo unspecified) the results were IL1B secr inh inactive, TDP1 cell CPT inactive, HT1080 IDH1KD tx inactive, HT1080NT lethal inactive, ALOX12 inh inactive and TDP1 cell noCPT inactive.
For Cc1sc2nc(CN(C(=O)NC3CCCCC3)C3CCCC3)[nH]c(=O)c2c1C the results were IL1B secr inh inactive, TDP1 cell CPT inconclusive, HT1080 IDH1KD tx inactive, HT1080NT lethal inactive, ALOX12 inh inactive and TDP1 cell noCPT 16µM.
For CCOC(=O)C1=C(N)Oc2cc(O)ccc2C1c1cccnc1 (stereo unspecified) the results were IL1B secr inh inactive, TDP1 cell CPT 23µM, HT1080 IDH1KD tx inactive, HT1080NT lethal inactive, ALOX12 inh inactive and TDP1 cell noCPT inconclusive.
C=C(CC[C@]12OC(C(=O)O)C(O)(C(=O)O)C(C(=O)O)(O1)C(OC(=O)/C=C/[C@@H](C)C[C@@H](C)CC)C2O)[C@@H](OC(C)=O)[C@H](C)Cc1ccccc1 (stereo partly specified) was read as TDP1 cell CPT 8.9µM, ALOX12 inh inactive and TDP1 cell noCPT 7.9µM.
For Cc1ccc(NC(=O)c2ncn(CCCNCCCN(C)C)n2)cc1C the results were IL1B secr inh inactive, TDP1 cell CPT inconclusive, HT1080 IDH1KD tx inactive, HT1080NT lethal inactive, ALOX12 inh inactive and TDP1 cell noCPT inconclusive.
